Results: PubChem BioAssay (Tox21)
Results filed as inconclusive are left out. Entries that show only a call come without a potency. Calls of active or inactive are those of the source. Calls come from the whole dose curve; as a rule, active = well fitted inhibition curve with a large enough effect in the signal ratio in the repeat runs, with a control signal flat; inconclusive = weak or mixed curves, or effect the other way; inactive = flat fitted curve, though single readings scatter; the % refers to the signal ratio.

The molecules below were run against D(2) dopamine receptor (Homo sapiens) (UniProt P14416) (assay: Dopamine D2 receptor (DRD2) small molecule antagonists, cell-based qHTS assay (AID 1963595)). Details: HEK293-DRD2 cAMP HTRF antagonist mode; series mostly up to 92.4 µM.
D(2) dopamine receptor (Homo sapiens), sequence (P14416 whole entry, looked up): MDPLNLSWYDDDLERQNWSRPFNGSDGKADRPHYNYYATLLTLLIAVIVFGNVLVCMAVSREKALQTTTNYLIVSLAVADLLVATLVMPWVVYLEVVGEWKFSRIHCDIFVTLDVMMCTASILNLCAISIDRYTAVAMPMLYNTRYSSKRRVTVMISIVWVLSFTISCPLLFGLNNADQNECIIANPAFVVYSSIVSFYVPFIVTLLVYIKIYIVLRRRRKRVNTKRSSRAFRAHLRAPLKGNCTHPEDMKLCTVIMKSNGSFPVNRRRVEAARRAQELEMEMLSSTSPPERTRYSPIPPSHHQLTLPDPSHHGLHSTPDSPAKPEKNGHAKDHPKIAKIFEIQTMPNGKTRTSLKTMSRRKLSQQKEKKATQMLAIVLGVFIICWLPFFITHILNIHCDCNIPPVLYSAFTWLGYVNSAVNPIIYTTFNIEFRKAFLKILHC
Source text: National Center for Advancing Translational Sciences [NCATS]
Division of Preclinical Innovation [DPI]
U.S. Environmental Protection Agency [EPA]
National Institutes of Environmental Health Sciences [NIEHS]
National Toxicology Program [NTP]
U.S. Food and Drug Administration [FDA]
DRD2 is the D2 subtype of the dopamine receptor, which is coupled to Gi subtype of G protein-coupled receptor. This G protein-coupled receptor inhibits adenylyl cyclase activity. The DRD2-HEK293 cell line stably expressing D2 dopamine receptor can be used for screening agonists and antagonists of interactions between D2 and its ligands. The Hek293-DRD2 cAMP assay is based on HTRF technology. It measures changes of cAMP accumulation in response to Gi coupled GPCR activation or inhibition.
Tox21 Assay Protocol Summary:
DRD2-Hek293 cells were dispensed at 600 cells/3uL/well in 1536-well white plates using a Multidrop Dispenser. After the assay plates were incubated at a 37 C/5% CO2 incubator for 24 h, 1 uL of Ro20-1724 at final concentration of 0.1 mM was transferred to the assay plate by a Flying Reagent Dispenser. Following Ro20-1724 addition, 23 nL of compound dissolved in DMSO, positive controls or DMSO only was added to the assay plates via Wako pintool station. The assay plates were incubated at room temperature for 10 min. Next, 1 uL of mixture of NKH477 (final concentration at 200 nM) and quinpirole (final concentration at 12 nM) was added into the plates. After the assay plates were incubated at room temperature for an additional 30 min, 2.5 ul/well of cAMP-d2 and 2.5 ul/well of anti-cAMP-cryptate were added respectively into the assay plates using a Flying Reagent Dispenser. The plates were incubated at room temperature for 1 h. The fluorescence intensity in the plates was measured at 340 nm excitation and 665 & 620 nm emission by an Envision plate reader.

| Compound | Potency |
| --- | --- |
| C=C1CC[C@@]2(O)[C@H]3Cc4ccc(O)c5c4[C@@]2(CCN3CC2CC2)[C@H]1O5 | inactive |
| CCC(C)c1cc([N+](=O)[O-])cc([N+](=O)[O-])c1O (stereo not given) | inactive |
| CCOC(=O)N(C)N=O | inactive |
| CCOC(=S)S | inactive |
| COP(=O)(OC)OC=C(Cl)Cl | inactive |
| O=c1oc2ccccc2c(O)c1C(CC(O)c1ccc(-c2ccc(Br)cc2)cc1)c1ccccc1 (stereo not given) | inactive |
| Cc1cnc(C2=NC(C)(C(C)C)C(=O)N2)c(C(=O)O)c1 (stereo not given) | inactive |
| CC[n+]1ccccc1 | inactive |
| C=CCc1ccc(OC)cc1 | inactive |
| O=C(CBr)c1ccc(O)cc1 | inactive |
| O=[N+]([O-])CCO | inactive |
| C#CCOC(=O)/C=C(C)/C=C/CC(C)CCCC(C)C (stereo not given) | inactive |
| CCN(CC)C(=S)S | inactive |
| COc1nc(NC(C)C)nc(NC(C)C)n1 | inactive |
| CC(C)(C)C(=O)C(Cl)Cl | inactive |
| c1ccc(Nc2ccc3ccccc3c2)cc1 | inactive |
| N#CC(Cl)(Cl)Cl | inactive |
| C[N+](C)(C)Cc1ccccc1 | inactive |
| [CH3][Sn]([Cl])([Cl])[Cl] | inactive |
| O=C(O)CC[N+](=O)[O-] | inactive |

| Compound | Potency |
| --- | --- |
| COc1ccccc1OC | inactive |
| COCCl | inactive |
| CCCCOC(=O)CCC(=O)OCCCC | inactive |
| C[C@]12CC[C@H]3[C@@H](CCC4=CC(=O)CC[C@@H]43)[C@@H]1CC[C@@H]2O | inactive |
| O=C(O)CCCOc1ccc(Cl)cc1Cl | inactive |
| CC(C)NC(C)C | inactive |
| CCCCCCn1cc[n+](C)c1 | inactive |
| CCOP(=S)(OCC)Oc1nc(Cl)c(Cl)cc1Cl | inactive |
| O=c1[nH]c(=O)n(Cl)c(=O)n1Cl | inactive |
| O=P(O)(O)CN(CP(=O)(O)O)CP(=O)(O)O | inactive |
| Cl/C=C\C[N+]12CN3CN(CN(C3)C1)C2 | inactive |
| Cc1ccccc1N | inactive |
| Cn1cc(-c2ccccc2)c(=O)c(-c2cccc(C(F)(F)F)c2)c1 | inactive |
| C[C@H]1C(=O)O[C@@H]2CCN3CC=C(COC(=O)[C@](C)(O)[C@]1(C)O)[C@H]23 | inactive |
| O=S(=O)(c1ccc(O)cc1)c1ccc(O)cc1 | inactive |
| CCC[CH2][Sn]([Cl])([Cl])[Cl] | inactive |
| Nc1ncc([N+](=O)[O-])s1 | inactive |
| CC1CC(=O)O1 (stereo not given) | inactive |
| CC(=[OH+])/C=C(/C)[O-].CC(=[OH+])/C=C(\C)[O-].CC(=[OH+])/C=C(\C)[O-].[Al] | inactive |
| CCCCC(CC)CO[N+](=O)[O-] (stereo not given) | inactive |
